# In the library only some 2.4% were active in any assay of this set; here they are far more common.
# D2 ag-1: human D2 receptor agonism in beta-arrestin assay; P14416; DiscoveRx PathHunter D2 beta-arrestin, luminescence, 90 min; 100% = 57 uM dopamine signal; activation, % (no concentration beside the values); 360,000 compounds, 0.084% hits; in the data active = activation above about 40%
# Target sequence (P14416 whole entry, looked up): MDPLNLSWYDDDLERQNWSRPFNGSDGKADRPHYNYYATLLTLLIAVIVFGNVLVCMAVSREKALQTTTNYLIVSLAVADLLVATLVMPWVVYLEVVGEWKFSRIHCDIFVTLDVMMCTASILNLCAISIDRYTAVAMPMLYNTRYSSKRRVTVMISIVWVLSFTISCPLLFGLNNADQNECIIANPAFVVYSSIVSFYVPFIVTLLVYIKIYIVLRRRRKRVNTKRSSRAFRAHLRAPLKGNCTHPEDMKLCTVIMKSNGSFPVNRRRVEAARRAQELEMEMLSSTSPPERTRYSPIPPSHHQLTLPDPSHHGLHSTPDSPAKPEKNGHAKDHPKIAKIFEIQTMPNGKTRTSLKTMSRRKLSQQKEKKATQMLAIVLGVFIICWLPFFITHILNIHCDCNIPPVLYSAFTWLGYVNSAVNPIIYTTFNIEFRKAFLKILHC
#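 DiscoveRx PathHunter D2 beta-arrestin cells (2,100/well) attached overnight, then compound-stimulated 90 min at 37 C in HBSS/10 mM HEPES/0.1% Tween-20 buffer; beta-galactosidase complementation read by luminescence after 1 h at ambient temperature. Dopamine 57 uM final (EC100) as control.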
# D2 antag: antagonizes the human D2 dopamine receptor. HEK293 TREx D2 cells, calcium flux, dopamine EC80. inhibition, % at 10 µM. 340,000 compounds, 2% hits; in the data active = inhibition above about 30%; inactive = below that, where a call was filed; also: 0% is about no effect
#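 Inhibition of EC80 dopamine-driven calcium flux, recorded kinetically, defines activity here; cells are a tetracycline-induced HEK293 T-REx line expressing force-coupled D2.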
# D2 PAM-1: human D2 receptor positive allosteric modulation; AID 624464; DiscoveRx D2 beta-arrestin cells, luminescence, 90 min; 100% = 57 uM dopamine signal; 360,000 compounds, 0.23% hits; potentiation, % (no concentration beside the values); P14416; in the data active = potentiation above about 50%
#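 D2 cells co-treated with compound plus 50 nM dopamine (EC20) for 90 min at 37 deg C to detect potentiation. Beta-arrestin recruitment was read as enzyme-fragment luminescence after 1 h at ambient temperature. Full response was set by 57 uM dopamine.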
# D2 ag-2: activates the human D2 dopamine receptor; P14416; HEK293 T-REx D2 cells, calcium flux agonist mode; activation, % at 2 µM; 340,000 compounds, 0.53% hits; AID 485358;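 active = activation over 3 SD above normal in the single-dose calcium agonist read, cut at about 30% in these data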; also: 0% is about no effect
#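 In this primary screen, compounds producing a positive calcium signal within 180 s of addition to tetracycline-induced, force-coupled HEK293 Trex D2 cells are flagged; cells are dye-loaded with a no-wash calcium kit beforehand.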
# D2 PAM-2: D2 dopamine receptor (human) potentiation | P14416 | HEK293 T-REx D2, calcium flux, EC20 dopamine potentiation | potentiation, % at 10 µM | 340,000 compounds, 0.34% hits;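 active = potentiation over 3 SD above the plate norm, cut at about 30% in these data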; also: 0% is about no effect
#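 Potentiation of an EC20 dopamine calcium response is measured in a force-coupled, tetracycline-inducible Hek293 Trex D2 line. Compound-only kinetic reads over 180 s flag agonists before dopamine addition.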
# The depositor's hits bear a star; ? = inconclusive; / = no result given; ! = not active in a repeat.
SMILES,D2 ag-1,D2 antag,D2 PAM-1,D2 ag-2,D2 PAM-2
CCCc1nc2ccc(NC(=O)NCCC(=O)OCC)cc2c(=O)n1Cc1cccc(Cl)c1,0,-16,3,0,4
COc1ccc(-c2noc(CCC(=O)Nc3cccnc3)n2)cc1,0,0,-3,-1,6
CN(c1ccccc1C(=O)Nc1cccc(Cl)c1Cl)S(C)(=O)=O,-2,53*,-11,0,-8
CC(C)NS(=O)(=O)c1ccc(OCC(=O)N2CCc3ccccc3C2)cc1,2,30*,-4,-1,5
CCN(CC)CCCNC(=O)c1ccc2c(c1)N(Cc1c(F)cccc1Cl)C(=O)c1ccccc1S2,/,/,/,1,1
COc1ccc(CNC(=O)c2cc(-c3ccco3)on2)cc1,-1,-2,-6,0,-12
COc1ccc(Cl)cc1NC(=O)Cn1nc(Cc2ccncc2)c2ccccc2c1=O,/,/,/,0,6
CCCCCCCC(=O)N/N=C(\C)c1ccc(N)cc1,/,12,/,0,5
COc1cc(C(=O)NCC(=O)N/N=C(\C)Cc2ccccc2)cc(OC)c1OC,2,-8,-8,0,37*
CCOC(=O)C1(C)C=C(Nc2ccc(C(N)=O)cc2)C(=O)N1c1ccccc1 (configuration not stated),/,/,/,-1,7
O=C(OCC(=O)N1CCN(c2ccccc2)CC1)c1cccc([N+](=O)[O-])c1,-4,30*,-9,-2,-17
COc1ccc(/C=N/Nc2nnc(-c3ncc[nH]3)c3ccccc23)cc1,0,47*,-9,0,-20
CC1CCN(C(=O)c2ccc(Br)c(S(=O)(=O)N3CCOCC3)c2)CC1,-2,-15,-4,0,-3
Cc1oc(-c2ccccc2F)nc1CSCC(=O)NCCc1ccccc1,/,/,/,/,10
CC(=O)NNC(=S)NC(=O)C(c1ccccc1)c1ccccc1,1,9,-8,2,-1
CN(C)S(=O)(=O)N(CC(=O)NCCSCc1c(F)cccc1Cl)c1ccccc1,/,/,/,-2,-1
O=C1Nc2ccccc2Nc2ccccc21,-2,-8,-7,1,26
Oc1ccc2nnc3c(Br)cnn3c2c1,?,-9,12,53*,6
COc1cccc(-c2nc(NCC3CCCO3)c3ccccc3n2)c1O (configuration not stated),-2,4,10,1,15
CCN1CCc2c(sc(N)c2C(N)=O)C1,-2,38*,15,1,10
CSCCC(NC(=O)c1ccco1)C(=O)OC(C)C(=O)NC(=O)NC1CCCCC1 (configuration not stated),-3,49*,-3,7,/
CCn1c(=O)c2sccc2n2c(CCC(=O)N3CCN(c4ccc(C(C)=O)cc4)CC3)nnc12,/,/,/,0,-2
O=C(NCc1ccc2c(c1)CCN2C(=O)c1ccncc1)c1cccc(Cl)c1,/,/,/,1,-9
Cc1ccc(-c2n[nH]c3c2C(c2cccs2)N(c2ccc(Cl)cc2)C3=O)cc1 (configuration not stated),/,/,/,1,-9
CCN(CC)CCOC(=O)c1ccc(Cl)cc1Cl,-1,33*,-29,-1,-14
SMILES,D2 ag-1,D2 antag,D2 PAM-1,D2 ag-2,D2 PAM-2
O=C(NCc1ccccc1Cl)c1ccc(NC(=O)N2CCSc3ncccc32)cc1,/,/,/,1,-1
Cc1cc(C)n(-c2nc(C)c(C)c(=O)n2CC(=O)Nc2ccc([N+](=O)[O-])cc2)n1,/,/,/,-1,4
Cc1cccc(CCN2C(Nc3ccccc3)=NC[C@@H]2CC(C)C)c1,-2,70*,-16,60*,-25
CN(C)C(=O)c1c(NC(=O)c2ccco2)sc2c1CCCCC2,-1,35*,20,0,34*
O=c1[nH]c(Nc2ccc3c(c2)OCCO3)nnc1Cc1ccc(Cl)cc1,-1,33*,-4,0,2
Cc1nn(Cc2ccc(Cl)cc2)c2sc(C(=O)O)cc12,-5,32*,-7,0,0
CCOC(=O)c1ccccc1NC(=O)CSc1cn(CC(=O)N2CCCCC2)c2ccccc12,/,/,/,/,1
O=C(NCc1ccccc1)c1ccc2nnsc2c1,-4,34*,-3,0,0
C/C=C/c1ccc(OCCCCN2CC(C)CC(C)C2)c(OC)c1 (configuration not stated),-4,38*,-16,0,-25
CCN(C(=O)c1ccc2c(c1)N(Cc1cccc(Cl)c1)C(=O)c1ccccc1S2=O)c1ccccc1 (configuration not stated),/,/,/,1,-5
Cc1nc2ccccc2n2c(O)c(CC(=O)O)cc12,14,2,79*,2,-7
Cc1noc(/C=C/N(C)C)c1S(=O)(=O)N1CCCC(C(=O)Nc2ccc(F)cc2F)C1 (configuration not stated),1,54*,-5,0,-1
CCn1c(=O)cc(SCC(=O)NCCCN2CCN(c3ccc(F)cc3)CC2)c2ccccc21,5,66*,-15,27,-26
CCN(C(=O)CSc1nc2ccccc2n1CC(=O)N1CCCC(C)C1)c1ccccc1 (configuration not stated),/,/,/,2,10
O=[N+]([O-])c1ccc(Cl)c(S(=O)(=O)N2CCCCCC2)c1,0,-5,70*,0,10
CC(=O)Nc1sc2c(c1-c1nc3ccccc3s1)CCN(C(C)C)C2,-6,-7,-18,47*,-2
CC(C)CNC(=O)NC(=O)COc1ncnc2sccc12,-2,37*,1,0,6
COc1ccc(OC)c(N(C(=O)c2snc(C(N)=O)c2N)C(C(=O)NCc2ccccc2)c2ccc(O)cc2)c1 (configuration not stated),0,43*,1,1,-3
Cc1ccc(N2CC(NC(=O)c3ccc(S(=O)(=O)N4CCCC4)cc3)CC2=O)cc1C (configuration not stated),/,/,/,1,10
CCS(=O)(=O)N1CCc2cc(C(=O)Nc3ccc(Br)cc3F)ccc21,/,/,/,-2,1
Cc1cccc(N(C)C(=O)C2CCC(CNS(=O)(=O)c3cccc4nsnc34)CC2)c1 (configuration not stated),/,/,/,0,2
Cc1oc(-c2ccccc2Cl)nc1Cn1c(SCc2cccc(F)c2)nc2cccnc21,/,/,/,2,4
COc1ccc(-c2nn(C)c3sc(C(=O)N4CCN(c5cc(Cl)ccc5C)CC4)cc23)cc1OC,/,/,/,0,-2
Cc1ccccc1NC(=O)Cn1nnc(-c2ccc(CN3CCC(C)CC3)cc2)n1,0,33*,-15,2,-8
